{"source": "PubChem BioAssay (EPA / NIEHS)", "note": "Active and inactive are the calls of the source. How the source made its calls: active means hit-call score of the fitted dose curve at least 0.9, where 1 is the maximum; inactive means score below 0.9.", "data": [{"assay": "ATG_E_Box_CIS: Attagene CIS-FACTORIAL HepG2 Assay for human Enhancer Box (E-box) (AID 2282936)", "conditions": "HepG2 E-box cis-reporter transcription, actives raise or lower the signal", "protocol": "ATG_CIS is a cell-based, multiplexed-readout assay that uses HepG2, a human liver cell line, with measurements taken at 24 hours after chemical dosing in a 24-well plate.ATG_E_Box_CIS is one of 52 assay component(s) measured or calculated from the ATG_CIS assay. It is designed to make measurements of mRNA induction, a form of inducible reporter, as detected with fluorescence intensity signals by Reverse transcription polymerase chain reaction (RT-PCR) and Capillary electrophoresis technology.Data from the assay component ATG_E_Box_CIS was analyzed into 1 assay endpoint. This assay endpoint, ATG_E_Box_CIS, was analyzed with bidirectional fitting relative to DMSO as the negative control and baseline of activity. Using a type of inducible reporter, measures of mRNA for gain or loss-of-signal activity can be used to understand the reporter gene at the transcription factor-level as they relate to the gene USF1. Furthermore, this assay endpoint can be referred to as a primary readout, because this assay has produced multiple assay endpoints where this one serves a reporter gene function. To generalize the intended target to other relatable targets, this assay endpoint is annotated to the dna binding intended target family, where the subfamily is basic helix-loop-helix protein.\nHuman liver HepG2 cells are transiently transfected with multiple reporter transcription units (MRTUs) in 6-well plates using FuGene 6 reagent (Roche; 3 ml FuGene/1 mg DNA). The MRTU constructs are regulated by a cis-regulating element (promoter). […] A major difference between the CIS and TRANS system is that in CIS activities of endogenous TFs are measured, whereas the TRANS assay evaluates changes in activities of exogenous, chimeric NR-Gal4 proteins. […] At the end of 24 hour incubation, total RNA was isolated using TriZol reagent (Invitrogen). The isolated RNA is then reverse-transcribed using oligo(dT) primer and Mo-MLV reverse transcriptase (Invitrogen) with DNAse I (Ambion) treatment for 30 min. The one-tenth of the produced cDNA was amplified by PCR using Taq DNA polymerase (Invitrogen) and two reporter sequence-specific primers. The PCR products were fluorescently labeled by primer extension with 6-arboxyfluorescein (6-FAM) 5'-labeled reporter sequence-specific primer (2 min at 95 C, 20 s at 68 C and 10 min at 72 C) and these products were digested with 5U of HpaI (New England Biolabs) for 2h at 37 C. The fragments were purified using Qiaquick PCR columns (Qiagen), analyzed on an ABI 3130xL genetic analyzer (Applied Biosystems) with peak positions identified by using a set of X-rhodamine (ROX)-labeled MapMarker1000 molecular weight standards (BioVentures). The raw capillary electrophoresis data was processed using Attagraph software (Attagene).", "values": [{"smiles": "CCC(C)(O)CCC=C(C)C", "note": "(stereo not given)", "outcome": "inactive"}, {"smiles": "CSc1nc(NC2CC2)nc(NC(C)(C)C)n1", "outcome": "inactive"}, {"smiles": "COc1ccc(Cl)cc1C", "outcome": "inactive"}, {"smiles": "C[C@H]1C[C@H]2[C@@H]3CCC4=CC(=O)C=C[C@]4(C)[C@@]3(F)[C@@H](O)C[C@]2(C)[C@@]1(O)C(=O)COP(=O)(O)O", "outcome": "inactive"}, {"smiles": "O=C(O)c1ccc(C(=O)O)cc1", "outcome": "inactive"}, {"smiles": "CCC(O)CO", "note": "(stereo not given)", "outcome": "inactive"}, {"smiles": "O=S(=O)(O)c1ccc(O)c2ncccc12", "outcome": "inactive"}, {"smiles": "O=C=NC1CCC(CC2CCC(N=C=O)CC2)CC1", "note": "(stereo not given)", "AC50": "76.9 µM (active)"}, {"smiles": "O=C1NC(=O)c2ccccc21", "outcome": "inactive"}, {"smiles": "C=C[Si](OCC)(OCC)OCC", "outcome": "inactive"}, {"smiles": "CCCc1c(OCCCOc2ccc(OCC(=O)O)cc2)ccc(C(C)=O)c1O", "outcome": "inactive"}, {"smiles": "O=C1CCc2ccccc2O1", "outcome": "inactive"}, {"smiles": "CN1[C@@H]2CC(OC(=O)[C@H](CO)c3ccccc3)C[C@H]1[C@@H]1O[C@@H]12", "note": "(stereo not given in full)", "outcome": "inactive"}, {"smiles": "O=C(O)C[C@H](O)C[C@H](O)/C=C/c1c(C2CC2)nc2ccccc2c1-c1ccc(F)cc1", "outcome": "inactive"}, {"smiles": "CC(=O)OCCOC(C)=O", "outcome": "inactive"}, {"smiles": "CC(CCO)CCc1ccccc1", "note": "(stereo not given)", "outcome": "inactive"}, {"smiles": "CC(C)=CCO", "outcome": "inactive"}, {"smiles": "CC1(C)[C@H]2CC[C@]1(C)[C@H](O)C2", "outcome": "inactive"}, {"smiles": "CC(C)C1CCC(O)CC1", "note": "(stereo not given)", "outcome": "inactive"}, {"smiles": "CCCC(=O)c1cc(O)c(O)cc1O", "outcome": "inactive"}, {"smiles": "COc1ccc(OC)c(OC)c1", "outcome": "inactive"}, {"smiles": "C[C@H]1C[C@@H]2[C@H]([C@@H](O)C[C@@]3(C)[C@H]2CC[C@]3(O)C(=O)CO)[C@@]2(C)C=CC(=O)C=C12", "outcome": "inactive"}, {"smiles": "O=C(Nc1ccccc1)c1cc([N+](=O)[O-])ccc1Cl", "outcome": "inactive"}, {"smiles": "CCCCNC(=O)NS(=O)(=O)c1ccc(C)cc1", "outcome": "inactive"}, {"smiles": "Clc1ccc2c(c1)C(N1CCNCC1)=Nc1ccccc1O2", "outcome": "inactive"}, {"smiles": "NCCNCCN", "outcome": "inactive"}, {"smiles": "O=C(O)CCCCC1CCSS1", "note": "(stereo not given)", "outcome": "inactive"}, {"smiles": "COCCCOc1ccnc(CS(=O)c2nc3ccccc3[nH]2)c1C", "note": "(stereo not given)", "outcome": "inactive"}, {"smiles": "Clc1sc(Cl)c(Cl)c1Cl", "outcome": "inactive"}, {"smiles": "CC(C)=CCC[C@H](C)CC=O", "outcome": "inactive"}, {"smiles": "CCC(=O)/C=C/C1C(C)=CCCC1(C)C", "note": "(stereo not given)", "outcome": "inactive"}, {"smiles": "Cc1cccc(C)c1C", "outcome": "inactive"}, {"smiles": "CNCCO", "outcome": "inactive"}, {"smiles": "CC(=O)Nc1ccc(CC(=O)O)cc1", "outcome": "inactive"}, {"smiles": "C=CC(=O)OCCOCCOCC", "outcome": "inactive"}, {"smiles": "C=CC(=O)NCOCC(C)C", "outcome": "inactive"}, {"smiles": "Cc1ccccc1C=O", "outcome": "inactive"}, {"smiles": "c1ccc2c(c1)c1cccc3ccc4cccc2c4c31", "outcome": "inactive"}, {"smiles": "O=[N+]([O-])c1cc(C(F)(F)F)ccc1Cl", "outcome": "inactive"}, {"smiles": "[Ca+2]", "outcome": "inactive"}]}]}
